This is part of a sample that, as a whole, favours compounds with a hit. Of some 83,000 tested, about 20% had one in any assay.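 The test compound was applied at a single concentration to cells in 96-well plates for 48 hours, and percent growth was recorded.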 Activity calls are given as the source filed them. The calls were made as follows: active = growth percent below 10; inactive = the rest.
Tested on: NCI-H322M lung
Assay: NCI-60 one-dose screen, 48 h (100 = growth as untreated, 0 = no growth, -100 = all killed)
Conditions: 10 µM unless noted

| Structure (SMILES) | growth |
| --- | --- |
| O=C(NCCNc1nccc(-n2ccc3cccnc32)n1)c1ccc(C(F)(F)F)cc1 | 107% (inactive) |
| C=C(C)[C@@H]1C[C@@H]2Cc3cc(Cl)ccc3N1O2 | 111% (inactive) |
| O=S(=O)(CC(O)(c1ccccc1)c1ccccc1)CC(O)(c1ccccc1)c1ccccc1 | 59.3% (inactive) |
| NC1=NC(SCc2ccccc2CCl)c2ncn(Cc3ccccc3CCl)c2N1 (stereo unspecified) | 80.8% (inactive) |
| C=C[C@@H]1C[C@@H]2Cc3c(C)cc(C)cc3N1O2 | 91.9% (inactive) |
| COc1cc(/C=N\NC(=O)CN2CCN(c3cc4c(cc3F)c(=O)c(C(=O)N/N=C/c3cc(OC)c(OC)c(OC)c3)cn4C3CC3)CC2)cc(OC)c1OC | 11.5% (inactive) |
| Fc1ccc(-c2nc(-c3nc4ncccc4[nH]3)cc3c2[nH]c2ccccc23)cc1F | 64.7% (inactive) |
| COc1cc(-c2nc(-c3nc4ccc(Cl)cc4[nH]3)cc3c2[nH]c2ccccc23)cc(OC)c1OC | 82.9% (inactive) |
| C=C(C)[C@@H]1C[C@@H]2Cc3ccc(Cl)c(C)c3N1O2 | 108% (inactive) |
| CCCCCCCCC(C)OC(=O)c1nn(C(C)=O)c2ccccc12 (stereo unspecified) | 102% (inactive) |
| COc1cc(/C(C#N)=C/c2ccc3c(c2OC)OCO3)cc2c1OCO2 | 35.2% (inactive) |
| CC12CCC3C4(C)COC(c5ccco5)OC4CCC3(C)C1CC(C1=CCOC1=O)O2 (stereo unspecified) | 98.9% (inactive) |
| C=C1CCC2C3(C)COC(c4ccc(N(C)C)cc4)OC3CCC2(C)C1C/C=C1/C(=O)OCC1O (stereo unspecified) | 83.1% (inactive) |

Tested on: HOP-62 NSCLC
Assay: as above
Conditions: 10 µM unless noted

| Structure (SMILES) | growth |
| --- | --- |
| N#C/C(=C1C=C/C(=N/O)C(Cl)=C/1)c1ccc(Cl)cc1 | 45.7% (inactive) |
| c1coc(CNc2ccnc(Nc3ccc(OCCN4CCCCC4)cc3)n2)c1 | 93.1% (inactive) |
| C=C1CCC2C(C)(CO)C(O)CCC2(C)C1C/C=C1/C(=O)OCC1O/C=C/c1ccccc1 (stereo unspecified) | 104% (inactive) |
| C=C(C)[C@@H]1CC[C@]2(C(=O)N3CCNCC3)CC[C@]3(C)[C@H](CC[C@@H]4[C@@]5(C)C/C(=C/c6ccncc6)C(=O)C(C)(C)[C@@H]5CC[C@]43C)[C@@H]12 | 107% (inactive) |
| CCOC(=O)C1C(=O)C=C(c2ccc(OC)cc2)CC1c1sc(N(C)Cc2ccccc2)nc1Cl (stereo unspecified) | 81.6% (inactive) |
| COc1cc(/C=C/C(=O)/C=C/c2cc(OC)c3c(c2)OCO3)cc2c1OCO2 | 106% (inactive) |
| C[n+]1c(/C=C/c2c(O)ccc3ccccc23)ccc2ccccc21 | 54.8% (inactive) |
| CCN(CC)CCC(CNc1c2ccc(Cl)cc2nc2ccc(OC)cc12)c1ccccc1 (stereo unspecified) | -49.8% (active) |
| C=C1CC2(OC1=O)C(=O)N(CCCN1C(=O)C3(CC(=C)C(=O)O3)c3ccccc31)c1ccccc12 (stereo unspecified) | 98.2% (inactive) |
| CN(CCCCCl)P(=O)(OCc1ccc([N+](=O)[O-])o1)C(F)(F)C[C@H](NC(=O)CNC(=O)c1ccc(N=[N+]=[N-])cc1)C(=O)NCCc1ccc(O)cc1 (stereo partly specified) | 118% (inactive) |
| COc1ccc(C(=O)N2NC(=O)/C(=C/c3ccc(Br)cc3)N=C2c2ccccc2)cc1 | 46.6% (inactive) |
| N#Cc1c(-c2ccccc2)cc(-c2ccccc2)n(CC(=O)NO)c1=O | 71.2% (inactive) |
| COc1ccc(Nc2ncccc2C(=O)NCc2cn(Cc3cccc(Oc4ccccc4)c3)nn2)c(OC)c1 | 41.7% (inactive) |
| N/C(=N\S(=O)(=O)c1ccccc1)Nc1nc2ccccc2s1 | 86.3% (inactive) |
| O=S(=O)(NCCCNc1nccc(-n2ccc3cccnc32)n1)c1cccc(C(F)(F)F)c1 | 112% (inactive) |
| COc1cc(NC(N)=NCCC(C)(C)Oc2ccc(C(F)(F)F)cc2)ncc1C#N | 31% (inactive) |
| COc1ccc2c(c1)[nH]c(=O)c1c3cc(OC)ccc3cn21 | 20% (inactive) |
| FC(F)(F)c1cccc(-c2cn3c(ccc4ccccc43)n2)c1 | 76.7% (inactive) |
| COc1ccc(CN2CCc3c(Sc4ccccc4)nc(N)nc3C2=O)c(OC)c1 | 86.2% (inactive) |
| COc1ccc(Nc2ncccc2C(=O)NCc2cn(Cc3cccc(Oc4ccccc4)c3)nn2)cc1 | 51.2% (inactive) |
| CCN(CC)CCC(CNc1ccnc2cc(Cl)ccc12)c1ccc(Cl)cc1 (stereo unspecified) | 6.58% (active) |
| Cc1ccc(S(=O)(=O)C2=C3C(=C(c4ccccc4)c4ccccc43)CN(S(=O)(=O)c3ccc(C)cc3)C2)cc1 | 88.6% (inactive) |
| O=C1C(Cl)=C(Nc2ccccn2)C(=O)c2ccccc21 | 46.9% (inactive) |

— PubChem BioAssay (NCI)
